Data: ChEMBL document CHEMBL3988442, “University of Dundee, Small-Polar-MMV Screening Library” (2021)
The whole screen tested about 38,000 compounds, of which about 1,200 (3.2%) showed an effect of 50% or more. The median lay at about -58%. Shown is part of a subset that was picked to be rich in strong results.

What follows are compounds tested on Plasmodium falciparum (assay: Calibr Malaria Delayed Death Assay SOP). Conditions: concentration 4.99e-06 (unit not given; other assays of the set use mol/L).
Type: functional, organism-based
Set-up: scale not given: in the data most compounds retested in dose-response had high values

Compared with `c1ccc(-c2nnc([C@H]3CCN(C4CCOCC4)C3)o2)cc1`, `O=C(C1CCOCC1)N1CC[C@@H](N2CCOCC2)[C@@H]1Cc1ccccc1` is higher in “Percent Effect” value: -0.6483% for the first, 3.107% for the second.

Going from `Cc1noc(C)c1CN1C[C@H](OCC2CC2)[C@H]2COC[C@H]21.O=C(O)C(F)(F)F` to `Cc1noc(C)c1CN1CC[C@H](OCC2CC2)[C@@H](Cc2ccccc2)C1`, the “Percent Effect” value rises from -59.49% to 60.12%.

Compared with `O=C(O)C(F)(F)F.c1ccc(C[C@H]2CN(Cc3nccs3)CC[C@@H]2OCC2CC2)cc1`, `COCCN1CC[C@@H]2CN(Cc3cccnc3OC)C[C@@H]2C1.O=C(O)C(F)(F)F.O=C(O)C(F)(F)F` is lower in “Percent Effect” value: 38.1% for the first, -74.35% for the second.

First: OC(CNc1ccncn1)CN1CCCCCC1 (centres undefined)
Second: CC(C)(C)n1cc(C2=CCN(CCN3CCCCCC3)CC2)cn1
The “Percent Effect” value of the first is lower: -2.039% for the first, 70.18% for the second.

Going from `CC(C)c1ccc(C(=O)N2CCOCC2CC(=O)c2ccco2)cn1` (centres undefined) to `CC(C)CC(NC(=O)c1ccco1)c1nnc2ccccn12` (centres undefined), the “Percent Effect” value falls from -33.41% to -178.4%.

Going from `CS(=O)(=O)N1CCCC(Cc2cncc(Br)c2)CC1` (centres undefined) to `CS(=O)(=O)N1CC[C@H](c2nc3ccc(C(F)(F)F)cc3[nH]2)C1`, the “Percent Effect” value falls from -9.475% to -89.81%.

Going from `FC(F)(F)c1ccc2nc([C@H]3CCN(C4CCCCC4)C3)[nH]c2c1` to `FC(F)(F)c1ccc2nc([C@H]3CCN(C4CCC4)C3)[nH]c2c1`, the “Percent Effect” value falls from 83.6% to 5.22%.

Compared with `O=C(CCc1ccccc1)N1CCCCC1Cn1cccn1` (centres undefined), `CCOC(=O)C1(Cc2ccccc2)CCCN(Cc2nccn2CC)C1` (centres undefined) is higher in “Percent Effect” value: -77.88% for the first, 71.35% for the second.

Going from `Cc1ccc(CN2CCC3(CC2)CC3CN(C)Cc2cccnc2)o1.O=C(O)C(F)(F)F.O=C(O)C(F)(F)F.O=C(O)C(F)(F)F` (centres undefined) to `CN(Cc1cccnc1)CC1CC12CCN(c1nncs1)CC2.O=C(O)C(F)(F)F.O=C(O)C(F)(F)F.O=C(O)C(F)(F)F` (centres undefined), the “Percent Effect” value falls from 69.86% to -14.98%.

First: Cc1cnc(N2CCC3(CC2)CC3CN(C)Cc2cccnc2)nc1.O=C(O)C(F)(F)F.O=C(O)C(F)(F)F (centres undefined)
Second: CC(C)CC(=O)N1CC[C@H]2N(C)CC[C@@]2(C(=O)Nc2cccnc2)CC1.O=C(O)C(F)(F)F.O=C(O)C(F)(F)F
The “Percent Effect” value of the first is lower: -34.71% for the first, 15.37% for the second.

Going from `CCn1ccnc1CN1CCCC(CO)(Cc2cccc(Cl)c2)C1` (centres undefined) to `CCn1ccnc1CN1CCCC(CO)(CCCc2ccccc2)C1` (centres undefined), the “Percent Effect” value falls from 76.24% to 5.561%.

First: Cc1cnc(C)c(N2CCCC(CO)(Cc3cccc(Cl)c3)C2)n1 (centres undefined)
Second: O=C(O)C1(O)CCN(c2ccnc3c(C(F)(F)F)cccc23)CC1
The “Percent Effect” value of the first is higher: -85.57% for the first, -178.3% for the second.

Going from `CCOC(=O)C1(CCOC)CCCN(Cc2nccn2CC)C1` (centres undefined) to `CCOC(=O)C1(CCOC)CCN(Cc2nccn2CC)CC1`, the “Percent Effect” value falls from 6.985% to -18.48%.

First: CCn1c(N)nc2cc(C(=O)NCCc3ccccc3F)cnc21
Second: Cc1ccc(CC(=O)NCC(Cc2ccc(F)cc2)C(N)=O)cn1 (centres undefined)
The “Percent Effect” value of the first is lower: -271.4% for the first, -64.69% for the second.

First: CCc1nc(C2CCCN2CC(=O)Nc2cc(C)nn2C)no1 (centres undefined)
Second: O=C(CCn1ccnn1)N1CCCC(n2cncn2)C1 (centres undefined)
The “Percent Effect” value of the first is lower: -146.1% for the first, -95.7% for the second.

Going from `O=C(Cc1cccc(F)c1)NC1CCCc2cn[nH]c21` (centres undefined) to `CN(Cc1cccc(F)c1)C(=O)CN1CCOC(Cn2cncn2)C1` (centres undefined), the “Percent Effect” value falls from -5.228% to -118.2%.

Going from `CN(CCCOc1ccccc1)S(=O)(=O)c1cnn(C)c1` to `CCn1cc(C2=CCN(CCCOc3ccccc3)CC2)cn1`, the “Percent Effect” value rises from -2.544% to 81.92%.

Going from `O=C(Cc1c[nH]c2ncccc12)NCC(O)c1ccsc1` (centres undefined) to `CC(C)Oc1cccc(C(O)CNC(=O)NCc2cccs2)c1` (centres undefined), the “Percent Effect” value rises from -112.4% to -103.2%.

Compared with `NC(=O)c1ccccc1NC(=O)CCN1CCN(CCO)CC1`, `COc1ccc(NC(=O)CCN2CC=C(c3cnn(C)c3)CC2)c(C)c1` is lower in “Percent Effect” value: -1.535% for the first, -34.98% for the second.

Going from `Cc1nn(C)c(N(C)C)c1CNCC(O)c1ccccc1` (centres undefined) to `CC(=O)Nc1ccc(CNCC(O)c2ccccc2)cc1` (centres undefined), the “Percent Effect” value rises from -52.78% to 6.789%.

Going from `COC(=O)CNC(=O)C(C)Oc1ccccc1C(F)(F)F` (centres undefined) to `CC(C(N)=O)N(C)Cc1ccccc1C(F)(F)F` (centres undefined), the “Percent Effect” value rises from -63.42% to -7.943%.

Compared with `CN(Cc1ccccc1C(F)(F)F)C(C(N)=O)c1ccccc1` (centres undefined), `Cl.OC(CNCc1ccccc1C(F)(F)F)c1ccccc1` (centres undefined) is higher in “Percent Effect” value: -32.88% for the first, 81.89% for the second.

Going from `CC(O)CNCc1ccccc1C(F)(F)F.Cl` (centres undefined) to `CC(C)Oc1ccc(C(O)CNCc2ccccc2C(F)(F)F)cc1` (centres undefined), the “Percent Effect” value rises from -50.42% to 82.7%.

Compared with `Cc1ccccc1CNCC(O)c1ccc(OC(C)C)cc1` (centres undefined), `CC(=O)Nc1ccc(CNCC(O)c2ccc(C)cc2)cc1` (centres undefined) is lower in “Percent Effect” value: 92.11% for the first, -93.75% for the second.

Compared with `CC(C)C(NC(=O)NCCNc1ncccn1)c1cccs1` (centres undefined), `CC(C)N1CCCC(C(=O)NCCc2csc(-c3ccncc3)n2)C1` (centres undefined) is lower in “Percent Effect” value: -40.63% for the first, -80.76% for the second.

Going from `CN1CCC2(CC1)CN(C(=O)c1ccncc1)Cc1ccccc12` to `COC(=O)c1ncccc1N1CCC(C(O)c2ccccc2)CC1` (centres undefined), the “Percent Effect” value rises from -65.66% to -12.82%.

Going from `O=C(CCC1CCCO1)NCCCC(=O)Nc1ccc(Cl)cc1` (centres undefined) to `Cn1cc(C2=CCN(CCCC(=O)Nc3ccc(C#N)cc3)CC2)cn1`, the “Percent Effect” value rises from -199.2% to -71.5%.

Going from `CCOc1ccc(S(=O)(=O)N(CCOC)Cc2ccncc2)cc1F` to `CS(=O)(=O)c1ccc(NC(=O)NC2(c3cccc(F)c3)CC2)cc1`, the “Percent Effect” value falls from -28.24% to -42.46%.

First: CNC(=O)C1CCN(c2nc3nc[nH]c(=O)c3s2)CC1
Second: Cc1cccc(C(=O)N(C)C2CCN(c3ccccn3)CC2)c1C
The “Percent Effect” value of the first is lower: -123.8% for the first, -82.1% for the second.

Compared with `CC(C)CN1C(=O)C2(CCN(Cc3ccoc3)C2)c2ccccc21.O=C(O)C(F)(F)F` (centres undefined), `COc1ccc(CN2C[C@@H]3OCCN(C)[C@@H]3C2)cc1.O=C(O)C(F)(F)F` is lower in “Percent Effect” value: -29.95% for the first, -49.2% for the second.

Going from `Cn1ccnc1CN1CCCC2(CCN(CC3CCCO3)CC2)C1.O=C(O)C(F)(F)F.O=C(O)C(F)(F)F` (centres undefined) to `COc1ccc(CN2C[C@@H]3OCCN(CCN4CCCC4)[C@@H]3C2)cc1.O=C(O)C(F)(F)F.O=C(O)C(F)(F)F.O=C(O)C(F)(F)F`, the “Percent Effect” value rises from 15.47% to 62.07%.

Going from `O=C(O)C(F)(F)F.O=C(O)C(F)(F)F.O=C(O)C(F)(F)F.O=C(O)C(F)(F)F.c1cc(CN2C[C@@H]3OCCN(CCN4CCCC4)[C@@H]3C2)ccn1` to `Fc1ccc(CN2C[C@@H]3OCCN(CCN4CCCC4)[C@@H]3C2)cc1.O=C(O)C(F)(F)F.O=C(O)C(F)(F)F.O=C(O)C(F)(F)F`, the “Percent Effect” value rises from -114.9% to -79.23%.

First: CCc1ccc(CN2C[C@@H]3OCCN(c4ccnc(N(C)C)n4)[C@@H]3C2)o1.O=C(O)C(F)(F)F
Second: CN(C)c1nccc(N2CCO[C@H]3CN(Cc4ccsc4)C[C@H]32)n1.O=C(O)C(F)(F)F
The “Percent Effect” value of the first is lower: 5.976% for the first, 68.45% for the second.

First: O=C(O)C(F)(F)F.O=C(O)C(F)(F)F.c1cnc(N2CCO[C@H]3CN(Cc4ccsc4)C[C@H]32)nc1
Second: COc1ncccc1CN1C[C@@H]2OCCN(CCN(C)C)[C@@H]2C1.O=C(O)C(F)(F)F.O=C(O)C(F)(F)F.O=C(O)C(F)(F)F
The “Percent Effect” value of the first is higher: 32.67% for the first, -6.564% for the second.

Going from `COc1ncccc1CN1CC[C@H]2[C@H]1CCN2CCN(C)C.O=C(O)C(F)(F)F.O=C(O)C(F)(F)F.O=C(O)C(F)(F)F.O=C(O)C(F)(F)F` to `CN(C)CCN1CCO[C@H]2CN(Cc3ccccn3)C[C@H]21.O=C(O)C(F)(F)F.O=C(O)C(F)(F)F.O=C(O)C(F)(F)F.O=C(O)C(F)(F)F`, the “Percent Effect” value falls from 52.47% to 8.318%.

Compared with `COc1ccc(CN2C[C@@H]3OCCN(CCN(C)C)[C@@H]3C2)cc1.O=C(O)C(F)(F)F.O=C(O)C(F)(F)F.O=C(O)C(F)(F)F`, `COc1ccc(CN2CC(O)CN(C(=O)OCC(C)C)CC2=O)cc1` (centres undefined) is lower in “Percent Effect” value: 65.18% for the first, -72.03% for the second.

Going from `O=C(C1CCOC1)N1CCC2(CCN(Cc3nccs3)C2)CC1` (centres undefined) to `COc1cccn(CC(=O)N2CCC3(CCNCC3)C2)c1=O`, the “Percent Effect” value rises from -29.96% to -26.75%.

Compared with `COc1cccc(CN2CC3(CCNCC3)CCC2=O)c1OC`, `CCC(O)Cn1cc(C2=CCN(Cc3ccc(OC)cc3)CC2)cn1` (centres undefined) is higher in “Percent Effect” value: 6.381% for the first, 67.35% for the second.

First: O=C(COCC1CCCO1)N(Cc1cccnc1)c1ccc(F)cc1 (centres undefined)
Second: Cn1cc(C2=CCN(CCCOc3ccc(C(N)=O)cc3)CC2)cn1
The “Percent Effect” value of the first is higher: -38.29% for the first, -65.42% for the second.

Going from `O=S(=O)(CCCN1CCCC1Cn1cncn1)c1ccccc1` (centres undefined) to `CC(C)(C)n1cc(C2=CCN(CCc3ccccc3)CC2)cn1`, the “Percent Effect” value rises from -135.1% to 67.25%.

First: Cc1nc(O)cc(CN2CC=C(c3cnn(C(C)(C)C)c3)CC2)n1
Second: CCC(O)Cn1cc(C2=CCN(Cc3cc(O)nc(C)n3)CC2)cn1 (centres undefined)
The “Percent Effect” value of the first is lower: -65.29% for the first, -28.24% for the second.

Compared with `CC(C)(C)n1cc(C2=CCN(CCNC(=O)c3ccccc3)CC2)cn1`, `CC(C)(C)n1cc(C2=CCN(CCNC(N)=O)CC2)cn1` is lower in “Percent Effect” value: 15.76% for the first, -173.3% for the second.

Compared with `CC(C)(C)n1cc(C2=CCN(CCc3ccccn3)CC2)cn1`, `CC(O)(CNC(=O)c1cccnc1-n1cccn1)c1ccco1` (centres undefined) is lower in “Percent Effect” value: 43.76% for the first, -10.35% for the second.

Compared with `CCN1CCCCC1C(=O)N1CCC(OCCOC)CC1` (centres undefined), `CSc1ccccc1C(=O)N1C[C@@H](N(C)C)[C@H](c2ccc(C)cc2)C1` is higher in “Percent Effect” value: -112.4% for the first, -25.73% for the second.

For `CCc1cnc2c(c1NCc1ccc(OC)cc1)c(=O)n(C)c(=O)n2C`, the “Percent Effect” value was -5.547%.
